Sampled rows, rich in hits. Any-hit rate of the full collection: about 2.4%.
NOD2-RIPK2 inh – inhibitors of human NOD2-RIPK2 interaction; O43353; CHO BLA complementation NOD2-RIPK2, CCF4 ratio; inhibition, % at 4.98 µM; 0.38% of 360,000 active; AID 624267; in the data active = inhibition above about 21%
TLR9-MyD88 block – blocks human TLR9 binding to MyD88; 0.21% of 340,000 active; CHO BLA complementation TLR9-MyD88, CCF4 FRET ratio; inhibition, % at 4.98 µM; Q9NR96+Q99836;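 active = inhibition above the mean over all tested compounds plus 3 SD, cut at about 21% in these data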
HTR2A ag – mouse HTR2A agonism via beta-arrestin recruitment; CHO-K1 mHTR2A beta-arrestin complementation, luminescence; percent of 30 µM serotonin response; activation, % at 7.6 µM; 0.66% of 360,000 active; AID 624169;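 active = activation above a run cutoff, the mean activation of all tested compounds plus 3 SD, cut at about 14% in these data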
ABHD5 PLIN5 PPI – ABHD5-PLIN5 protein interaction inhibition; inhibition, % at 4 µM; Q00G26+Q8WTS1; 0.78% of 360,000 active; Split G. princeps luciferase complementation, luminescence, 4 h;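 active = inhibition above the mean inhibition across every tested compound plus 3 SD, cut at about 22% in these data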
CRFR2-BP antag – antagonists of CRF-binding protein/CRF-R2 receptor complex. 0.59% of 350,000 active. HEK293 CRF-R2/CRF-BP, CRF-induced calcium fluorescence. inhibition, % at 11.8 µM;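 active = inhibition of the ligand-induced calcium signal above about 50% at the single tested concentration, limit read from the data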
TLR4 MyD88 comp – TLR4-MyD88 interaction inhibition in cells. inhibition, % at 8.4 µM. O00206+Q99836. HeLa CL3-4 TLR4/MyD88 BLA complementation, FRET ratio. 0.18% of 200,000 active; in the data active = inhibition above about 25%
ABHD5-PLIN5 conf – ABHD5-PLIN5 interaction inhibition, confirmed; shares compounds with ABHD5 PLIN5 PPI; biochemical ABHD5-PLIN5 interaction, luminescence; inhibition, % at 4 µM; 67% of 2,200 active; AID 651612; in the data active = inhibition above about 23%
HNF4 counter – active in HNF4 split-luciferase counter-screen for ABHD5-PLIN5 inhibitors; HNF4 dimerization, luminescence, biochemical; 77% of 2,200 active; inhibition, % at 4 µM; shares compounds with ABHD5 PLIN5 PPI;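 active = mean inhibition across replicate wells exceeding the computed hit threshold, cut at about 13% in these data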;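 also: light from luciferase halves that rejoin when HNF4 fusion proteins dimerize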
Hits are given with their value; . = inactive; / = no result shown.

SMILES	NOD2-RIPK2 inh	TLR9-MyD88 block	HTR2A ag	ABHD5 PLIN5 PPI	CRFR2-BP antag	TLR4 MyD88 comp	ABHD5-PLIN5 conf	HNF4 counter
Cc1ccc(S(=O)(=O)N2C[C@@]3(O)Cn4c(=O)ccc(=O)n4C[C@@]3(OC(=O)NCC3CCCCC3)C2)cc1	.	/	.	37	/	/	58	.
CCc1nc2ccc(C(=O)NCc3ccccc3OC)cn2c1N(CC)Cc1cccc(Br)c1	.	/	.	.	/	/	/	/
CCCCN(C(=O)CSc1nnnn1C)c1c(N)n(Cc2ccccc2)c(=O)[nH]c1=O	.	.	.	.	.	/	/	/
CCC[C@@H](CN1CCC[C@H]1CN1C(N)=NC[C@@H]1Cc1ccccc1)N1C[C@@H](Cc2ccccc2)N(CCc2ccc(Cl)c(Cl)c2)C1=N	.	.	.	29	.	/	.	.
O=C(C(=O)N1CCN(C(=O)OCc2ccccc2)CC1)c1cccnc1	.	/	.	.	/	/	/	/
CCc1nc2ccc(C(=O)N(C)CCCN(C)C)cn2c1N(C)Cc1cc2ccccc2s1	.	/	.	.	/	/	/	/
COc1ccc(OC)c(NC(=O)Nc2nc(C(N)c3ccccc3Cl)cs2)c1 (stereo not drawn)	.	/	.	.	/	/	/	/
Brc1ccc2nc(-c3ccco3)c(Cc3ccccc3)n2c1	.	/	.	59	/	/	63	95
O=C(COc1ccc([N+](=O)[O-])cc1)NNC(=O)C1COc2ccccc2O1 (stereo not drawn)	.	.	.	.	.	/	/	/

Screens (PubChem BioAssay)
